Measured values from PubChem BioAssay.
The list shows a part of the results. Activity calls are given as the source filed them.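 Rule for the calls, unless noted: active = mean inhibition above about 50% in the one-dose retest (limit read from the data); inactive = the rest.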

These molecules were tested against Sentrin-specific protease 7 (Homo sapiens) (UniProt Q9BQF6) (assay: human SENP7 peptidase blockers, hit retest – biochemical, luminescence, single concentration, confirmation (AID 488917)). Details: recombinant SENP7, Z-RLRGG-aminoluciferin luminescence, 40 min; at 12.5 µM; hits give high values.
Chain of Sentrin-specific protease 7 (Homo sapiens) (Q9BQF6 706-1050 limits assumed): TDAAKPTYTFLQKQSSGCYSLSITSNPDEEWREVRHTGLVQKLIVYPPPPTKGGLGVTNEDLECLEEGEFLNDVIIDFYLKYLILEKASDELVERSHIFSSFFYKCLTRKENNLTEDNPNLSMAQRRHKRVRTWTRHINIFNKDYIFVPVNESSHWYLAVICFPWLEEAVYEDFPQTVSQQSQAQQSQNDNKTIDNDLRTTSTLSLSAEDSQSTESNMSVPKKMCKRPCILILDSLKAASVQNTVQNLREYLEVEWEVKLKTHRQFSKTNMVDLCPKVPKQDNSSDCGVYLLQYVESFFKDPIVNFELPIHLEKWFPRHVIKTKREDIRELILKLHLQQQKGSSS

SMILES | inhibition
O=c1c2ccccc2ncn1/N=C/c1ccccc1 | 97% (active)
CCc1ccc(NC(=O)C(=O)NNC(=O)c2cccs2)cc1 | 93.2% (active)
CCOC(=O)c1sc(NC(=O)c2ccncc2)nc1C | 90.8% (active)
O=C1/C(=C/c2cccs2)CCc2ccccc21 | 101% (active)
CC(=O)Nc1ccc(/C=N/NC(=O)c2cccs2)cc1 | 78.5% (active)
O=C(Nc1ccccc1)c1cc2ccccc2[nH]1 | 1.9% (inactive)
O=C(Nc1ccccc1Cl)Nc1cccc2cccnc12 | 75.2% (active)
CCCCOc1ccc(-c2nnc(-c3ccco3)o2)cc1 | 41.1% (inactive)
c1csc(-c2nc(-c3ccncc3)no2)c1 | 83.4% (active)
Oc1ccccc1-c1cc(-c2ccc(Cl)cc2)n[nH]1 | 99.9% (active)
O=c1c(-c2ccccc2)coc2cc(O)ccc12 | 88.2% (active)
Cc1cccc(OCC(=O)Nc2ccccc2F)c1 | 72.8% (active)
Cc1ccc(/C=N/NC(=O)c2cc3ccccc3cc2O)o1 | 89.2% (active)
Cc1cc(NC(=O)Nc2ccccc2[N+](=O)[O-])no1 | 77.2% (active)
Cc1ccccc1Nc1nc(-c2cccnc2)cs1 | 86.9% (active)
Brc1ccc(-c2nnc(-c3ccccc3)o2)o1 | 80.1% (active)
O=C(NC(=O)c1ccccc1)Nc1ccccc1O | 69.7% (active)
COc1ccc(NC(=O)Nc2cccc3cccnc23)cc1 | 97.2% (active)
Cc1cc(C(=O)Nc2nnc(C3CC3)s2)c(C)s1 | 94.1% (active)
COc1cc(NC(=O)COC(=O)c2ccc([N+](=O)[O-])s2)cc(OC)c1OC | 45.8% (inactive)

SMILES | inhibition
COc1cccc(OCC(O)CNC(=O)c2oc3c(C)c(C)ccc3c2C)c1 (stereo not drawn) | -2.1% (inactive)
c1ccc(-c2cc(-c3ccccc3)[nH]n2)cc1 | 85.8% (active)
COc1ccc(C(=O)Nc2ccc(C3(C#N)CCCC3)cc2)cc1OC | 101% (active)
N=c1c2c3c(sc2nc2n1CCCCC2)CCCC3 | 10.6% (inactive)
CC(=O)N1C(=O)/C(=C2\SC(=S)N(NC(=O)c3ccc(O)cc3)C2=O)c2ccccc21 | 25.2% (inactive)
Cc1nonc1C(=O)N/N=C/c1ccc(O)cc1 | 103% (active)
CNc1nc(Nc2ccc(C)c(Cl)c2)nc(N)c1[N+](=O)[O-] | 103% (active)
O=C(Nc1cccnc1Cl)c1cc(-c2ccccc2O)on1 | 16.2% (inactive)
c1ccc(-c2noc(-c3cccs3)n2)nc1 | 98.9% (active)
Brc1ccccc1C1Nc2cccc3cccc(c23)N1 | -9.3% (inactive)
COc1cccc(C(=O)Nc2ccc(NC(=O)c3ccco3)cn2)c1 | 82.4% (active)
C1=C(CCNc2ncnc3c2cnn3-c2ccccc2)CCCC1 | -1.5% (inactive)
Cc1ccnc(NC(=O)c2ccoc2C)c1 | 97.1% (active)
O=C(Nc1nnc(C2CC2)s1)c1ccccn1 | 82.6% (active)
O=C(Nc1nc2ccc([N+](=O)[O-])cc2s1)c1ccncc1 | 15.1% (inactive)
O=c1c2c(nc3n1CCCCC3)sc1c(O)cccc12 | 75.5% (active)
CC1=CC(=C(C#N)c2nc3ccccc3s2)C=C(C)N1c1ccc(F)cc1F | -0.4% (inactive)
O=C(NCc1ccccn1)c1c(O)c2c([nH]c1=O)CCCC2 | -5.1% (inactive)
Nc1ccc(-c2nnc(-c3ccc(-c4ccccc4)cc3)o2)cc1 | 32.4% (inactive)

Each molecule was assayed against Caspase-3 (Homo sapiens) (UniProt P42574) (assay: human caspase-3 activity blockade, out-of-family – biochemical, single concentration, selectivity assay for SENP inhibitor project, confirmation (AID 488918;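 active = mean inhibition above about 50%, limit read from the data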;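 note: plate controls were enzyme with DMSO for no effect and wells without caspase-3 for full effect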)). Details: purified caspase-3, Z-DEVD-aminoluciferin luminescence, 60 min; at 12.5 µM; hits give high values.
Chain of Caspase-3 (Homo sapiens) (P42574 28-227 limits assumed): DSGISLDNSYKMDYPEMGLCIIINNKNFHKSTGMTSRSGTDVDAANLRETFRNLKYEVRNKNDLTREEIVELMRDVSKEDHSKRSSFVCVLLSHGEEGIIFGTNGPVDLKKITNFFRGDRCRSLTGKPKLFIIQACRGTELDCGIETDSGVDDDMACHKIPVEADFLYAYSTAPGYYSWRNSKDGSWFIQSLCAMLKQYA

SMILES | inhibition
O=c1c2ccccc2ncn1/N=C/c1ccccc1 | 86.6% (active)
CCc1ccc(NC(=O)C(=O)NNC(=O)c2cccs2)cc1 | 89.9% (active)
CCOC(=O)c1sc(NC(=O)c2ccncc2)nc1C | 84.4% (active)
O=C1/C(=C/c2cccs2)CCc2ccccc21 | 95.8% (active)
CC(=O)Nc1ccc(/C=N/NC(=O)c2cccs2)cc1 | 82.4% (active)
O=C(Nc1ccccc1)c1cc2ccccc2[nH]1 | -4.8% (inactive)
O=C(Nc1ccccc1Cl)Nc1cccc2cccnc12 | 25.9% (inactive)
CCCCOc1ccc(-c2nnc(-c3ccco3)o2)cc1 | 12.6% (inactive)
c1csc(-c2nc(-c3ccncc3)no2)c1 | 80.4% (active)
Oc1ccccc1-c1cc(-c2ccc(Cl)cc2)n[nH]1 | 68.9% (active)
O=c1c(-c2ccccc2)coc2cc(O)ccc12 | 85.9% (active)
Cc1cccc(OCC(=O)Nc2ccccc2F)c1 | 62.7% (active)
Cc1ccc(/C=N/NC(=O)c2cc3ccccc3cc2O)o1 | 76.8% (active)
Cc1cc(NC(=O)Nc2ccccc2[N+](=O)[O-])no1 | 70.8% (active)
Cc1ccccc1Nc1nc(-c2cccnc2)cs1 | 52.8% (active)
Brc1ccc(-c2nnc(-c3ccccc3)o2)o1 | 62.9% (active)
O=C(NC(=O)c1ccccc1)Nc1ccccc1O | 73.3% (active)
COc1ccc(NC(=O)Nc2cccc3cccnc23)cc1 | 70.7% (active)
Cc1cc(C(=O)Nc2nnc(C3CC3)s2)c(C)s1 | 83.7% (active)
COc1cc(NC(=O)COC(=O)c2ccc([N+](=O)[O-])s2)cc(OC)c1OC | 18.4% (inactive)

SMILES | inhibition
COc1cccc(OCC(O)CNC(=O)c2oc3c(C)c(C)ccc3c2C)c1 (stereo not drawn) | -3.9% (inactive)
c1ccc(-c2cc(-c3ccccc3)[nH]n2)cc1 | 38% (inactive)
COc1ccc(C(=O)Nc2ccc(C3(C#N)CCCC3)cc2)cc1OC | 91.9% (active)
N=c1c2c3c(sc2nc2n1CCCCC2)CCCC3 | 11.1% (inactive)
CC(=O)N1C(=O)/C(=C2\SC(=S)N(NC(=O)c3ccc(O)cc3)C2=O)c2ccccc21 | 10.3% (inactive)
Cc1nonc1C(=O)N/N=C/c1ccc(O)cc1 | 99.4% (active)
CNc1nc(Nc2ccc(C)c(Cl)c2)nc(N)c1[N+](=O)[O-] | 96.9% (active)
O=C(Nc1cccnc1Cl)c1cc(-c2ccccc2O)on1 | 8% (inactive)
c1ccc(-c2noc(-c3cccs3)n2)nc1 | 95.4% (active)
Brc1ccccc1C1Nc2cccc3cccc(c23)N1 | 1.1% (inactive)
COc1cccc(C(=O)Nc2ccc(NC(=O)c3ccco3)cn2)c1 | 76.1% (active)
C1=C(CCNc2ncnc3c2cnn3-c2ccccc2)CCCC1 | 39.5% (inactive)
Cc1ccnc(NC(=O)c2ccoc2C)c1 | 95.6% (active)
O=C(Nc1nnc(C2CC2)s1)c1ccccn1 | 83.6% (active)
O=C(Nc1nc2ccc([N+](=O)[O-])cc2s1)c1ccncc1 | 7.6% (inactive)
O=c1c2c(nc3n1CCCCC3)sc1c(O)cccc12 | 59.4% (active)
CC1=CC(=C(C#N)c2nc3ccccc3s2)C=C(C)N1c1ccc(F)cc1F | -3.2% (inactive)
O=C(NCc1ccccn1)c1c(O)c2c([nH]c1=O)CCCC2 | -3.9% (inactive)
Nc1ccc(-c2nnc(-c3ccc(-c4ccccc4)cc3)o2)cc1 | 6.5% (inactive)
